# PubChem BioAssay (NCATS)
# Several values for one entry are separate records, joined by “and”; a condition that tells them apart may be missing. Equal entries are not always repeated. Inconclusive results are not listed. A call without a number means that no potency is given here. Activity calls are given as the source filed them. Calls come from the whole dose curve; as a rule, active = well fitted inhibition curve with a large enough effect; inconclusive = small, poorly fitted or top-dose-only effect; inactive = flat fitted curve, though single readings scatter.
# How the values were obtained:
# Assay in all cases: qHTS profiling for inhibitors of Plasmodium falciparum proliferation (AID 504749); note: nearly all actives have a fitted effect of over 60% in size
# Settings in all cases: P. falciparum in erythrocytes, SYBR Green DNA, 72 h; series mostly up to 28.7 µM
# CP315 = system: CP315
# Summary of the method: (§1)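 P. falciparum-infected erythrocytes (0.3% parasitemia, 2.5% hematocrit) incubated with compound 72 h at 37 C, 5% CO2. Parasite DNA detected by SYBR Green after lysis, overnight at room temperature; normalised to 0.29 uM artemisinin and DMSO.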
# CP325 = system: CP325
# Summary of the method: as §1
# CP329 = system: CP329
# Summary of the method: as §1
# CP335 = system: CP335
# Summary of the method: as §1
# DFO2036 = system: DFO2036
# Summary of the method: as §1
# DIV14 = system: DIV14
# Summary of the method: as §1
# DIV17 = system: DIV17
# Summary of the method: as §1
# DIV30 = system: DIV30
# Summary of the method: as §1
# Dd2 = system: Dd2
# Summary of the method: as §1
# ECU = system: ECU
# Summary of the method: as §1
# Potency is the fitted concentration of half-maximal effect.
SMILES,Potency (CP315),Potency (CP325),Potency (CP329),Potency (CP335),Potency (DFO2036),Potency (DIV14),Potency (DIV17),Potency (DIV30),Potency (Dd2),Potency (ECU)
CCCCCCCCCCCC[N+](C)(C)CCOc1ccccc1,15.1 µM (active),9.53 µM (active),13.5 µM (active),6.01 µM (active),5.01 µM (active),5.36 µM (active),8.49 µM (active),13.5 µM (active),3.55 µM (active),5.01 µM (active)
CC(C)C(Br)C(=O)NC(N)=O (configuration not stated),inactive,inactive,inactive,inactive,inactive,inactive,inactive,inactive,inactive,inactive
CCCCCCCCC(=O)NCc1ccc(O)c(OC)c1,inactive,inactive,inactive,inactive,inactive,inactive,inactive,inactive,inactive,inactive
CN(C)C(=S)SSC(=S)N(C)C,4.78 µM (active),2.39 µM (active),3.79 µM (active),1.51 µM (active),2.82 µM (active),1.9 µM (active),1.51 µM (active),1.69 µM (active),1 µM (active),6.31 µM (active)
CCC(=O)O[C@H]1CC[C@H]2[C@@H]3CCC4=CC(=O)CC[C@]4(C)[C@H]3CC[C@]12C,inactive,inactive,inactive,inactive,inactive,inactive,inactive,inactive,inactive,inactive
CCNc1nc(Cl)nc(NCC)n1,inactive,inactive,inactive,inactive,inactive,inactive,inactive,inactive,inactive,inactive
COC(=O)C1=CCCN(C)C1,inactive,inactive,inactive,inactive,inactive,inactive,inactive,inactive,inactive,inactive
c1ccc2nc(N3CCNCC3)ccc2c1,inactive,inactive,inactive,inactive,inactive,inactive,inactive,inactive,inactive,inactive
NCc1cccnc1,inactive,inactive,inactive,inactive,inactive,inactive,inactive,inactive,inactive,inactive
CC(C)NCC(O)c1ccc(N)c(C#N)c1 (configuration not stated),inactive,inactive,inactive,inactive,inactive,inactive,inactive,inactive,inactive,inactive
COP(=S)(OC)Oc1ccc(Sc2ccc(OP(=S)(OC)OC)cc2)cc1,inactive,inactive,inactive,inactive,inactive,inactive,inactive,inactive,inactive,inactive
C[N+](C)(C)CCOC(=O)C(O)(c1ccccc1)c1ccccc1,inactive,inactive,inactive,inactive,inactive,inactive,inactive,inactive,inactive,inactive
COP(=O)(OC)OC=C(Cl)Cl,inactive,inactive,inactive,inactive,inactive,inactive,inactive,inactive,inactive,inactive
CC[n+]1c(-c2ccccc2)c2cc(N)ccc2c2ccc(N)cc21,478 nM (active) and 1.69 µM (active),95.3 nM (active) and 379 nM (active),107 nM (active) and 426 nM (active),84.9 nM (active) and 239 nM (active),89.1 nM (active) and 251 nM (active),53.6 nM (active) and 107 nM (active),53.6 nM (active) and 151 nM (active),426 nM (active) and 1.9 µM (active),20 nM (active) and 100 nM (active),141 nM (active) and 447 nM (active)
CCC1(CC)C(=O)NC(=O)NC1=O,inactive,inactive,inactive,inactive,inactive,inactive,inactive,inactive,inactive,inactive
NC(=O)CN1CCCC1=O,inactive,inactive,inactive,inactive,inactive,inactive,inactive,inactive,inactive,inactive
CCS(=O)(=O)C(C)(C)S(=O)(=O)CC,inactive,inactive,inactive,inactive,inactive,inactive,inactive,inactive,inactive,inactive
COP(=O)(OC)C(O)C(Cl)(Cl)Cl (configuration not stated),inactive,inactive,inactive,inactive,inactive,inactive,inactive,inactive,inactive,
CCOC(=O)NC(O)C(Cl)(Cl)Cl (configuration not stated),inactive,inactive,inactive,inactive,inactive,inactive,inactive,inactive,inactive,inactive
OC(O)C(Cl)(Cl)Cl,inactive,inactive,inactive,inactive,inactive,inactive,inactive,inactive,inactive,inactive
CC(C)[N+](C)(CCC(C(N)=O)(c1ccccc1)c1ccccc1)C(C)C,inactive,inactive,inactive,inactive,inactive,inactive,inactive,inactive,inactive,inactive

SMILES,Potency (CP315),Potency (CP325),Potency (CP329),Potency (CP335),Potency (DFO2036),Potency (DIV14),Potency (DIV17),Potency (DIV30),Potency (Dd2),Potency (ECU)
Cc1ncc2n1-c1ccc(Cl)cc1C(c1ccccc1F)=NC2,inactive,inactive,inactive,inactive,inactive,inactive,inactive,inactive,inactive,inactive
C[C@H]1C(=O)O[C@@H]2CCN3CC=C(COC(=O)[C@](C)(O)[C@]1(C)O)[C@H]23,inactive,inactive,inactive,inactive,inactive,inactive,inactive,inactive,inactive,inactive
NC(=O)OCCCc1ccccc1,inactive,inactive,inactive,inactive,inactive,inactive,inactive,inactive,inactive,inactive
O=c1n(Cl)c(=O)n(Cl)c(=O)n1Cl,inactive,inactive,inactive,inactive,inactive,inactive,inactive,inactive,inactive,inactive
Cc1ccc(N=CN(C)C=Nc2ccc(C)cc2C)c(C)c1,inactive,inactive,inactive,inactive,inactive,inactive,inactive,inactive,inactive,inactive
C[C@]12CC[C@H]3[C@@H](CC=C4C[C@@H](O)CC[C@@]43C)[C@@H]1CC[C@@H]2O,inactive,inactive,inactive,inactive,inactive,inactive,inactive,inactive,inactive,inactive
O=C(O)c1nn(Cc2ccc(Cl)cc2Cl)c2ccccc12,inactive,inactive,inactive,inactive,inactive,inactive,inactive,inactive,inactive,inactive
CCN(Cc1ccc(Cl)nc1)/C(=C/[N+](=O)[O-])NC,inactive,inactive,inactive,inactive,inactive,inactive,inactive,inactive,inactive,inactive
CCN(CC)C(C)C(=O)c1ccccc1 (configuration not stated),inactive,inactive,inactive,inactive,inactive,inactive,inactive,inactive,inactive,inactive
Oc1c(Br)cc(Br)cc1Br,inactive,inactive,inactive,inactive,inactive,inactive,inactive,inactive,inactive,inactive
CCN(CC)CCOC(=O)C(C)(c1ccccc1)c1ccccc1,inactive,,,4.78 µM (active),,,6.01 µM (active),,0.0891 µM (active),
C[C@]12Cc3nonc3C[C@@H]1CC[C@@H]1[C@@H]2CC[C@@]2(C)[C@H]1CC[C@]2(C)O,inactive,inactive,inactive,,inactive,inactive,inactive,inactive,inactive,inactive
CN1C[C@@H](NS(=O)(=O)N(C)C)C[C@@H]2c3cccc4c3c(cn4C)C[C@H]21,inactive,inactive,,,inactive,inactive,inactive,,,inactive
C#C[C@]1(O)CC[C@H]2[C@@H]3CCC4=CC(=O)CCC4=C3C=C[C@@]21CC,inactive,,,,,4.26 µM (active),5.36 µM (active),,,11.2 µM (active)
COCC(=O)N(c1c(C)cccc1C)C(C)C(=O)OC (configuration not stated),inactive,inactive,inactive,inactive,,inactive,inactive,inactive,inactive,
CN1C(=O)CN=C(c2ccccc2)c2cc([N+](=O)[O-])ccc21,inactive,,inactive,,inactive,inactive,inactive,inactive,inactive,inactive
COc1ccc(CN2CCNCC2)c(OC)c1OC,,,,inactive,inactive,,,,inactive,inactive
CCC1(c2ccccc2)CCC(=O)NC1=O (configuration not stated),inactive,inactive,inactive,inactive,inactive,inactive,,inactive,inactive,inactive
Oc1ccc2[nH]cc(CCCCN3CC=C(c4ccccc4)CC3)c2c1,16.9 µM (active),,,,10 µM (active),13.5 µM (active),13.5 µM (active),,11.2 µM (active),
CC(C)(O)C(Cl)(Cl)Cl,,12 µM (active),,2.39 µM (active),3.55 µM (active),1.51 µM (active),1.51 µM (active),5.36 µM (active),2.51 µM (active),3.98 µM (active)
Cc1c(Cl)c(=O)oc2cc(OP(=O)(OCCCl)OCCCl)ccc12,,13.5 µM (active),12 µM (active),,10 µM (active),8.49 µM (active),,,,10 µM (active)

SMILES,Potency (CP315),Potency (CP325),Potency (CP329),Potency (CP335),Potency (DFO2036),Potency (DIV14),Potency (DIV17),Potency (DIV30),Potency (Dd2),Potency (ECU)
CC(C)(C)OC(=O)c1ncn2c1[C@@H]1CCCN1C(=O)c1c(Br)cccc1-2,inactive,inactive,inactive,inactive,inactive,inactive,,inactive,inactive,inactive
CC(Cc1ccccc1)NCc1ccccc1Cl (configuration not stated),inactive,,inactive,,inactive,,,,12.6 µM (active),inactive
CNC(=O)NC(O)C(Cl)(Cl)Cl (configuration not stated),inactive,inactive,inactive,inactive,inactive,,inactive,inactive,inactive,inactive
O=C(NC(=O)c1c(F)cccc1F)Nc1cc(Cl)c(OC(F)(F)C(F)C(F)(F)F)cc1Cl (configuration not stated),inactive,inactive,inactive,,,inactive,inactive,inactive,,
CN1C(=O)[C@@H](NC(=O)c2cc3ccccc3[nH]2)N=C(c2ccccc2)c2ccccc21,,,,,,12 µM (active),10.7 µM (active),,11.2 µM (active),10 µM (active)
CC[C@]1(O)CC[C@H]2[C@@H]3CCC4=CCCC[C@@H]4[C@H]3CC[C@@]21C,inactive,inactive,inactive,inactive,,,,,inactive,inactive
CNC(=O)Oc1cccc2ccccc12,,inactive,inactive,inactive,inactive,,inactive,inactive,inactive,inactive
COc1ccc(C(=O)N2CCCC2=O)cc1,inactive,inactive,inactive,inactive,inactive,inactive,,inactive,inactive,inactive
C[N+]1(CCC(C(N)=O)(c2ccccc2)c2ccccc2)CCCCC1,inactive,,inactive,inactive,inactive,inactive,inactive,inactive,inactive,inactive
C[C@]12C=CC(=O)C=C1CC[C@@H]1[C@@H]2CC[C@@]2(C)[C@H]1CC[C@]2(C)O,,,,inactive,inactive,,,16.9 µM (active),inactive,inactive
Nc1ccc(N)cc1,inactive,,inactive,,,15.1 µM (active),15.1 µM (active),,inactive,
CN1CCc2cc(Cl)c(O)cc2[C@H]2c3ccccc3CC[C@@H]21,inactive,inactive,,8.49 µM (active),,,,,10 µM (active),
OC(c1ccccc1)(c1ccccc1)C1CCNCC1,inactive,inactive,inactive,inactive,inactive,,,,inactive,inactive
ClC1=C(Cl)C2(Cl)C(CBr)CC1(Cl)C2(Cl)Cl (configuration not stated),inactive,inactive,inactive,,inactive,inactive,inactive,inactive,inactive,inactive
c1cc2c(c(N3CCNCC3)c1)OCCO2,inactive,inactive,inactive,inactive,inactive,inactive,,inactive,inactive,inactive
N#Cc1nn(-c2c(Cl)cc(C(F)(F)F)cc2Cl)c(N)c1S(=O)C(F)(F)F (configuration not stated),,,7.57 µM (active),13.5 µM (active),,4.78 µM (active),7.57 µM (active),9.53 µM (active),,
O=C1NCN(c2ccccc2)C12CCN(CCCOc1ccc(F)cc1)CC2,inactive,,inactive,,,8.49 µM (active),,,8.91 µM (active),inactive
Clc1ccc(CO/N=C(\Cn2ccnc2)c2ccc(Cl)cc2Cl)c(Cl)c1,,13.5 µM (active),,6.01 µM (active),3.98 µM (active),1.51 µM (active),1.9 µM (active),3.38 µM (active),4.47 µM (active),2.24 µM (active)
C=CCOC(Cn1ccnc1)c1ccc(Cl)cc1Cl (configuration not stated),16.9 µM (active),15.1 µM (active),,,12.6 µM (active),5.36 µM (active),8.49 µM (active),7.57 µM (active),7.08 µM (active),3.98 µM (active)
O=C(CCCN1CCC(n2c(=O)[nH]c3ccccc32)CC1)c1ccc(F)cc1,,5.1 µM (active),,1.44 µM (active),1.58 µM (active),0.642 µM (active),0.642 µM (active),2.56 µM (active),1 µM (active),1.78 µM (active)
